This note sets out measurements from PubChem BioAssay (NCI).

The panel holds about 83,000 compounds, 20% with a hit somewhere; the sample as a whole holds those more often.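 Cells were grown in 96-well plates and exposed to the test compound at a single concentration for 48 hours; results are reported as percent growth, with values below 10 considered active.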 Unmarked numbers belong to inactive results. The source made the active and inactive calls.

Some test systems named below: SK-MEL-2 melanoma; EKVX NSCLC; SN12C renal; UO-31 renal; TK-10 renal; ACHN renal; CAKI-1 renal; A498 renal; CCRF-CEM leukemia; MOLT-4 leukemia; SR leukemia; RPMI-8226 leukemia; OVCAR-8 ovarian; OVCAR-5 ovarian; OVCAR-4 ovarian; SK-OV-3 ovarian; IGROV1 ovarian; OVCAR-3 ovarian; HS 578T breast; NCI/ADR-RES ovarian.
Holding throughout (assay): NCI-60 one-dose screen, 48 h (100 = growth as untreated, 0 = no growth, -100 = all killed)
Common to all, as to conditions: 10 µM

As to `NC(CSC(c1ccccc1)(c1ccccc1)c1cccc2ccccc12)C(=O)O` (stereo not given), the growth with SK-MEL-2 melanoma is 98.6%; with EKVX NSCLC, 88%; in the assay on SN12C renal, 82.7%; with UO-31 renal it was 84.3%; in the assay on TK-10 renal it was 115%; with ACHN renal it was 97.4%. For the same molecule, the growth in the assay with CAKI-1 renal was 89.9%; with A498 renal it was 100%; in the assay with CCRF-CEM leukemia, 86.2%; in the assay on MOLT-4 leukemia, 88.1%; in the assay with SR leukemia, 112%; in the assay on RPMI-8226 leukemia, 89.2%. Besides, the growth was 95.1% in the assay with OVCAR-8 ovarian; 101% with OVCAR-5 ovarian; 95.4% in the assay on OVCAR-4 ovarian; 106% in the assay on SK-OV-3 ovarian; 98.1% in the assay with IGROV1 ovarian; 98.6% in the assay with OVCAR-3 ovarian. Further, the growth in the assay with HS 578T breast is 92.5%; with NCI/ADR-RES ovarian it was 97.6%.
Take `COc1ccc(/C=C2/SC(=S)NC2=O)c(OC)c1OC`: the growth is 87.4% in the assay on SK-MEL-2 melanoma; 65.9% with EKVX NSCLC; 78.7% with SN12C renal; 42.5% in the assay on UO-31 renal; 81.3% in the assay on TK-10 renal; 77.4% in the assay on ACHN renal. Moreover, the growth in the assay with CAKI-1 renal is 64.3%; in the assay on A498 renal, 54.2%; with CCRF-CEM leukemia, 76.8%; in the assay on MOLT-4 leukemia, 90.1%; with SR leukemia it was 72.4%; with RPMI-8226 leukemia it was 79.4%. For the same molecule, the growth with OVCAR-8 ovarian is 91.5%; with OVCAR-5 ovarian it was 72.8%; with OVCAR-4 ovarian, 87.7%; in the assay on SK-OV-3 ovarian, 91.1%; with IGROV1 ovarian it was 105%; in the assay on OVCAR-3 ovarian, 89.6%. In addition, the values for the growth with HS 578T breast and with NCI/ADR-RES ovarian were 63.6% and 85.2%, respectively.
On to `Cc1cccc(N=Cc2ccccc2O)c1C`, for which the growth in the assay with SK-MEL-2 melanoma is 129%; in the assay with EKVX NSCLC, 93.7%; in the assay with SN12C renal, 89.6%; with UO-31 renal it was 105%; in the assay on TK-10 renal, 121%; in the assay with ACHN renal, 110%. The growth was 92.4% with CAKI-1 renal; 106% in the assay on A498 renal; 101% with CCRF-CEM leukemia; 98.1% in the assay on MOLT-4 leukemia; 111% with SR leukemia; 96.9% with RPMI-8226 leukemia. Besides, the growth is 98.2% in the assay with OVCAR-8 ovarian; 108% with OVCAR-5 ovarian; 104% in the assay with OVCAR-4 ovarian; 108% in the assay with SK-OV-3 ovarian; 115% with IGROV1 ovarian; 113% with OVCAR-3 ovarian. Also, the growth in the assay on HS 578T breast and in the assay with NCI/ADR-RES ovarian was 101% throughout.
Consider `NC1=CC(=O)C(=O)c2cccnc21`, for which the growth in the assay on SK-MEL-2 melanoma is 77.9%; in the assay on EKVX NSCLC, 98.3%; with SN12C renal, 70%; in the assay on UO-31 renal, 47.8%; in the assay with TK-10 renal, 113%; in the assay on ACHN renal, 60.1%. The growth in the assay on CAKI-1 renal is 83.1%; with A498 renal, 92.6%; in the assay with CCRF-CEM leukemia it was 82.9%; in the assay on MOLT-4 leukemia, 106%; with SR leukemia it was 86%; in the assay with RPMI-8226 leukemia it was 73.8%. Further, the growth in the assay on OVCAR-8 ovarian was 76%; in the assay with OVCAR-5 ovarian it was 101%; with OVCAR-4 ovarian, 91.8%; with SK-OV-3 ovarian, 93.9%; in the assay on IGROV1 ovarian, 76.7%; with OVCAR-3 ovarian, 84%. Also, the growth in the assay on HS 578T breast is 77.5%; in the assay with NCI/ADR-RES ovarian, 82.7%.
Take `COc1cc(/C=C/c2cc(/C=C/c3ccc(O)c(OC)c3)[nH]c(=O)n2)ccc1O`: the growth with SK-MEL-2 melanoma is 81.1%; in the assay with EKVX NSCLC, 71.6%; in the assay with SN12C renal, 62.3%; in the assay on UO-31 renal, 54.2%; in the assay with TK-10 renal, 103%; in the assay with ACHN renal it was 89.4%. Further, the growth in the assay with CAKI-1 renal is 88.6%; in the assay with A498 renal it was 62.8%; in the assay with CCRF-CEM leukemia it was 16.7%; in the assay with MOLT-4 leukemia, 36.3%; in the assay with SR leukemia, 27.2%; in the assay on RPMI-8226 leukemia it was 62.5%. In addition, the growth with OVCAR-8 ovarian is 58.7%; in the assay with OVCAR-5 ovarian, 102%; with OVCAR-4 ovarian, 54%; in the assay with SK-OV-3 ovarian, 71.6%; in the assay on IGROV1 ovarian it was 93.1%; with OVCAR-3 ovarian it was 59.3%. For the same molecule, the growth was 53.9% in the assay with HS 578T breast and 90.7% in the assay on NCI/ADR-RES ovarian.
For the molecule `O=C(N/N=C/c1ccc([N+](=O)[O-])cc1)c1ccccc1Nc1cccc(C(F)(F)F)c1`, the growth with SK-MEL-2 melanoma was 80.9%; in the assay with EKVX NSCLC, 92.4%; with SN12C renal it was 99.5%; with UO-31 renal, 78.4%; in the assay with TK-10 renal, 173%; in the assay on ACHN renal it was 91%. The growth is 76.9% in the assay with CAKI-1 renal; -6.91% (active) in the assay on A498 renal; 91.9% with CCRF-CEM leukemia; 109% with MOLT-4 leukemia; 104% with SR leukemia; 90.4% in the assay on RPMI-8226 leukemia. The growth in the assay with OVCAR-8 ovarian was 95.8%; in the assay with OVCAR-5 ovarian it was 98.6%; with OVCAR-4 ovarian, 98.2%; in the assay on SK-OV-3 ovarian, 103%; in the assay with IGROV1 ovarian, 67.3%; with OVCAR-3 ovarian it was 103%. Besides, the growth in the assay with HS 578T breast was 7.5% (active); with NCI/ADR-RES ovarian, 91.4%.
Turning to `COc1ccc(/C(C#N)=C/c2ccccc2OC)cc1`, the growth was 15.9% in the assay on SK-MEL-2 melanoma; 64.6% in the assay with EKVX NSCLC; 47.3% in the assay on SN12C renal; 52.2% in the assay on UO-31 renal; 53% with TK-10 renal; 44.1% in the assay with ACHN renal. Further, the growth was 39% in the assay with CAKI-1 renal; 25.6% in the assay on A498 renal; 16.2% in the assay with CCRF-CEM leukemia; 21.3% with MOLT-4 leukemia; 34.7% with SR leukemia; 52.3% with RPMI-8226 leukemia. The growth is 53.5% in the assay with OVCAR-8 ovarian; 55.5% in the assay with OVCAR-5 ovarian; 89.9% with OVCAR-4 ovarian; 33.2% with SK-OV-3 ovarian; 31.9% in the assay with IGROV1 ovarian; 25.8% in the assay on OVCAR-3 ovarian. The growth is 47.8% in the assay on HS 578T breast and -0.0917% (active) in the assay with NCI/ADR-RES ovarian.
`O=C(Cn1cc(CO)nn1)Nc1nc2ccccc2s1`: the growth is 107% in the assay on SK-MEL-2 melanoma; 94.1% in the assay on EKVX NSCLC; 96.5% in the assay on SN12C renal; 72.6% in the assay on UO-31 renal; 106% in the assay with TK-10 renal; 104% in the assay with ACHN renal. In addition, the growth in the assay with CAKI-1 renal is 88.9%; in the assay on A498 renal it was 118%; with CCRF-CEM leukemia, 103%; in the assay on MOLT-4 leukemia, 104%; in the assay on SR leukemia it was 100%; with RPMI-8226 leukemia it was 107%. Further, the growth is 99.4% in the assay with OVCAR-8 ovarian; 101% in the assay on OVCAR-5 ovarian; 108% in the assay with OVCAR-4 ovarian; 104% in the assay with SK-OV-3 ovarian; 97.8% in the assay with IGROV1 ovarian; 101% with OVCAR-3 ovarian. Further, the growth with HS 578T breast is 109%; with NCI/ADR-RES ovarian, 101%.
